# Experimental data as given in PubChem BioAssay (NCATS).
# Records with an inconclusive call do not appear. Where a call stands in place of a potency, no number is given. The source made the active and inactive calls. Unless noted, calls follow the shape of the dose curve; as a rule, active = well fitted curve in the direction sought with a large enough effect; inconclusive = small, poorly fitted or top-dose-only effect, or another doubt; inactive = no such curve, though single readings can be large; an effect the other way counts as inactive or inconclusive.
# Tests used:
# [1] = target: Phosphoglycerate kinase, glycosomal (Trypanosoma brucei brucei) (UniProt P07378); experiment: qHTS Validation Assay to Find Inhibitors of Phosphoglycerate Kinase (AID 504547)
# Chain of Phosphoglycerate kinase, glycosomal (Trypanosoma brucei brucei) (P07378 whole entry, looked up): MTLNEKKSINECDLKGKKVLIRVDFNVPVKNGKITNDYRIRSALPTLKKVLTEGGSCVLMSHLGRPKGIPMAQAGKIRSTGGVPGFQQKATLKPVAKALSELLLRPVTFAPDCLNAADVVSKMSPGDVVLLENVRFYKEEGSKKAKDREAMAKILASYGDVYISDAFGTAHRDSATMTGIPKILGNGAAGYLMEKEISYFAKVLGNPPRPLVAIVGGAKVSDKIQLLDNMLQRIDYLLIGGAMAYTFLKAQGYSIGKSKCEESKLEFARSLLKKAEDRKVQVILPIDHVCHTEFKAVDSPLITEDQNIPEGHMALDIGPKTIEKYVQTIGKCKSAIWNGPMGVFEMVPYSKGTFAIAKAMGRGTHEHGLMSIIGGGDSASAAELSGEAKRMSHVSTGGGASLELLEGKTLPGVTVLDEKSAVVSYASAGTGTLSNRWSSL
# Procedure, shortened: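 In TEA buffer (100mM, pH 7.6) containing 5mM MgCl2 and 0.01% Tween-20, the GAPDH-coupled PGK reaction proceeded for 60 minutes at room temperature before a single luminescence reading using Kinase-Glo Plus.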
# [2] = target: phosphoglycerate mutase (Leishmania major) (UniProt Q4Q090); experiment: qHTS Validation Assay to Find Inhibitors of Phosphoglycerate Mutase (AID 504548); conditions: Potency: inhibition qHTS; also: series mostly up to about 58 µM
# Chain of phosphoglycerate mutase (Leishmania major) (Q4Q090 1-553): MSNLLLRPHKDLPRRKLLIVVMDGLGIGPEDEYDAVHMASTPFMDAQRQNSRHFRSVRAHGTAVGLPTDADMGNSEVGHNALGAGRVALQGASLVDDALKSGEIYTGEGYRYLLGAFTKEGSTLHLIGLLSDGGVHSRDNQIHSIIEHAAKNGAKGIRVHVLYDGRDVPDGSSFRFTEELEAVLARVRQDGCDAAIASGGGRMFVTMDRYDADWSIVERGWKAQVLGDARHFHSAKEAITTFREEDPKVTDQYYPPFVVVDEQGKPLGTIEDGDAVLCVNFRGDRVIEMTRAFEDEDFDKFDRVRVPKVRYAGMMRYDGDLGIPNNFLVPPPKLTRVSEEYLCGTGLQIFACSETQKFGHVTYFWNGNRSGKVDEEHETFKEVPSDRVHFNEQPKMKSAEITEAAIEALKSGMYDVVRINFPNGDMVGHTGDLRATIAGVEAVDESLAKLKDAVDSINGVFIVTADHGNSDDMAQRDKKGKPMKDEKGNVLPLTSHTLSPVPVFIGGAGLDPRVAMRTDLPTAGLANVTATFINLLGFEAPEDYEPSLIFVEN
# Procedure, shortened: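 Luminescent end-point read-out via Kinase-GloPlus after a 10-minute development. Reaction: 1.25nM Leishmania major PGAM with substrate and compound, 45 minutes at room temperature in TEA buffer (pH 7.6) with MgCl2 and Tween-20.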
# [3] = Inducers of the Endoplasmic Reticulum Stress Response (ERSR) in human glioma: Validation (AID 504836)
# Procedure, shortened: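 Stably transfected U87-MG human glioma cells carrying a GRP78-based luminescent sensor were seeded at 1000 cells/well, pin-dosed with compounds and incubated 16 h. Luciferase reagent was then added, and end-point luminescence was read after 10 min at room temperature.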
# [4] = target: Ubiquitin carboxyl-terminal hydrolase 1 (Homo sapiens) (UniProt O94782); experiment: Inhibitors of USP1/UAF1: Pilot qHTS (AID 504865);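 also: rhodamine fluorescence freed from ubiquitin-rhodamine substrate followed over time; top concentration of the series differs between compounds; nearly all actives have a fitted effect of over 35% in size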
# Chain of Ubiquitin carboxyl-terminal hydrolase 1 (Homo sapiens) (O94782 whole entry, looked up): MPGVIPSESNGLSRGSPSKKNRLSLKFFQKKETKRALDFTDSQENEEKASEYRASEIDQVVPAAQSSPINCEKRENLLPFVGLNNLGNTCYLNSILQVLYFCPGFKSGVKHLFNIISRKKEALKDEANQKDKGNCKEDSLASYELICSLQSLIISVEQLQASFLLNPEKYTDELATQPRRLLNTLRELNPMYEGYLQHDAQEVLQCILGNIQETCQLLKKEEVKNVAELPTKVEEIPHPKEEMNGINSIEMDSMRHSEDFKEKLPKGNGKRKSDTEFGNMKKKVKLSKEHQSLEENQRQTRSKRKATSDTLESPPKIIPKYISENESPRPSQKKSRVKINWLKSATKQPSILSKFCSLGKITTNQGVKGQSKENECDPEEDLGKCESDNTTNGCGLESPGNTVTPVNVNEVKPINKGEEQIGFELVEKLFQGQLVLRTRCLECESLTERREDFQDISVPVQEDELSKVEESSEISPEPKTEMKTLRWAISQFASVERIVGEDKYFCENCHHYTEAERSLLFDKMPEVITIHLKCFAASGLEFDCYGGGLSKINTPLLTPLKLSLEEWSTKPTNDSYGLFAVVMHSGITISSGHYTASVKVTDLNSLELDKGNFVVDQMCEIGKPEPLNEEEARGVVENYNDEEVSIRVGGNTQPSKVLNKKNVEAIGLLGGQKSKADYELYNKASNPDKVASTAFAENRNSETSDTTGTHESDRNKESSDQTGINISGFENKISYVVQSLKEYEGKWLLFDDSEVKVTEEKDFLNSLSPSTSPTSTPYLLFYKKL
# Procedure, shortened: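 1nM USP1/UAF1 + cpd, 15 min RT; start w/ Ub-Rho 150nM final; kinetic FL 480/540 nm, 6 reads q60 s. Buffer 50mM HEPES pH 7.8, 0.5mM EDTA, 1mM TCEP, 0.01% Tween-20, 0.1 mg/ml BSA.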
# [5] = qHTS for Inhibitors of ATXN expression: Validation of Cytotoxic Assay (AID 588349)
# Procedure, shortened: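 Cytotoxicity counter-screen: HEK293 cells exposed to compound titrations, 72 hr, 37 degrees C. Read-out is intracellular ATP (CellTiter Glo luminescence) as a viability measure.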
# [6] = qHTS for Inhibitors of ATXN expression: Validation (AID 588378); also: nearly all actives have a fitted effect of over 75% in size; also: potency is read from the fitted curve at half-maximal effect
# Procedure, shortened: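 Cells: HEK293-ATXN2-FFLuc, phenol-red free DMEM, 2 h attachment. Compound pin-transfer, 24 h, 37 degrees C, 5% CO2. CellTiter-Fluor 30 min, Ex405/Em525; Bright-Glo 5 min, luminescence 2 s exposure.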
# [7] = target: DNA dC->dU-editing enzyme APOBEC-3G (Homo sapiens) (UniProt Q9HC16); experiment: qHTS for inhibitors of Vif-A3G interactions: Validation (AID 588379)
# Chain of DNA dC->dU-editing enzyme APOBEC-3G (Homo sapiens) (Q9HC16 whole entry, looked up): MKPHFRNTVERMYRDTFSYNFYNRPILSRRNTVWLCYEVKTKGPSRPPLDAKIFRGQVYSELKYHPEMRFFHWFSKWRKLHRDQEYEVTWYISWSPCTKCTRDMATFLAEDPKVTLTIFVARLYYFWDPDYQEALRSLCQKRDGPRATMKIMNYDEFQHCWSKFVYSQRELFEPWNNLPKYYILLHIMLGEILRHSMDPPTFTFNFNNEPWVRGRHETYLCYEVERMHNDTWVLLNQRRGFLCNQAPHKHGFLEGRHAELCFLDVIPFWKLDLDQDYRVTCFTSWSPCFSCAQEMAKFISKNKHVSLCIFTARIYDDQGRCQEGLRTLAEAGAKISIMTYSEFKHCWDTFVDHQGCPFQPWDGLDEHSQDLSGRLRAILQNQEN
# Procedure, shortened: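 Yellow fluorescence (Ex 488, Em 500-530) of Vif-coexpressing HeLa A3G-eYFP cells, scanned by Acumen cytometer, reports blocked A3G degradation. Cells plated at 700/well overnight at 37 deg C before compound addition, then a further overnight compound incubation at 37 deg C.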
# [8] = target: Peptidyl-prolyl cis-trans isomerase NIMA-interacting 1 (Homo sapiens) (UniProt Q13526); experiment: qHTS Validation Assay to Find Inhibitors of Pin1 (AID 504536; active = well fitted inhibition curve with a large enough effect in the polarisation, with a control signal flat, not every such curve was filed as active; the % refers to the polarisation)
# Chain of Peptidyl-prolyl cis-trans isomerase NIMA-interacting 1 (Homo sapiens) (Q13526 whole entry, looked up): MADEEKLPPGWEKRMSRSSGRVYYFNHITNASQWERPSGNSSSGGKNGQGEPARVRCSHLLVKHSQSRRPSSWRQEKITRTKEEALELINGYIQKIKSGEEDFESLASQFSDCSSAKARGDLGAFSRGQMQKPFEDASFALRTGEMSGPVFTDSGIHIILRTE
# Procedure, shortened: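 Fluorescence polarization competition: compounds (titration) displace HiFluor-488-labeled Pin1-1b peptide from Pin1 (0.3 uM final) in pH 7.5 HEPES buffer with DTT, 10 min at room temperature; %Activity normalized to no-enzyme wells, curves fitted.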
# [9] = target: Estrogen receptor (Homo sapiens) (UniProt P03372); experiment: qHTS assay for small molecule agonists of estrogen receptor alpha signaling (AID 588514; calls by dose curve; also: nearly all actives have a fitted effect of over 70% in size)
# Chain of Estrogen receptor (Homo sapiens) (P03372 whole entry, looked up): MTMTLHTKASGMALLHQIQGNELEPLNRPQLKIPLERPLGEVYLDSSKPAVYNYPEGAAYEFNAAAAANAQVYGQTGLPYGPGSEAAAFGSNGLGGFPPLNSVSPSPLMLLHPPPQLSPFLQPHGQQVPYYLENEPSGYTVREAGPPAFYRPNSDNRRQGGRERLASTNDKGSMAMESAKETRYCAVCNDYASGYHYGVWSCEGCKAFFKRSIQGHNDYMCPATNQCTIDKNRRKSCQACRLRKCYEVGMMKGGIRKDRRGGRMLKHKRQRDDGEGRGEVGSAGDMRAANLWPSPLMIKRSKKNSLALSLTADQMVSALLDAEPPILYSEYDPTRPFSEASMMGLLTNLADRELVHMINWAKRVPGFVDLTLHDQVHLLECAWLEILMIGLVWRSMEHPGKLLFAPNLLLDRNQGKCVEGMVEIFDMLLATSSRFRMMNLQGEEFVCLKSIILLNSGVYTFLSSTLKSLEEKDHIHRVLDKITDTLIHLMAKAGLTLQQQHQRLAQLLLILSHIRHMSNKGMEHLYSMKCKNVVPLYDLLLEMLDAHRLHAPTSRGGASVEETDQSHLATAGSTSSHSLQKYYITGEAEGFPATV
# Procedure, shortened: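 Read-out: CCF4 fluorescence from a beta-lactamase reporter in ER-alpha-UAS-bla HEK 293 cells after 18 hrs of compound exposure at 37 C. Normalized to 20 nM 17-beta-estradiol (100%) and DMSO (0%).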
Structure (SMILES),Potency [1],Potency [2],outcome [3],Potency [4],Potency [5],Potency [6],outcome [7],Potency [8],Potency [9]
N[C@@H](Cn1oc(=O)[nH]c1=O)C(=O)O,inactive,inactive,inactive,inactive,inactive,inactive,inactive,,
C[C@H](Cc1ccc2c(c1)OC(C(=O)O)(C(=O)O)O2)NC[C@H](O)c1cccc(Cl)c1,inactive,inactive,inactive,inactive,inactive,inactive,,,
CC(N)Cc1c[nH]c2ccc(OCc3cccs3)cc12 (stereo not drawn),inactive,inactive,inactive,inactive,,28.2 µM (active),,,
C[C@H](N)Cc1cccc(C(F)(F)F)c1,inactive,inactive,inactive,inactive,inactive,inactive,,,
O=C1CC[C@@]2(O)C3Cc4ccc(O)c5c4C2(CCN3CC2CC2)[C@H]1O5 (stereo partly drawn),inactive,inactive,inactive,inactive,inactive,inactive,,,
Clc1cc(I)cc(Cl)c1NC1=NCCN1,inactive,inactive,inactive,inactive,inactive,inactive,,,
CC(C)(O)[C@@H]1C2OC(=O)[C@@H]1[C@]1(O)C[C@H]3O[C@]34C(=O)O[C@H]2[C@]14C (tested in a mixture with another compound),inactive,inactive,inactive,inactive,inactive,inactive,,,
COc1ccc2[nH]c3c(c2c1)CCNC3,inactive,inactive,inactive,inactive,inactive,,,,
N=C(N)c1ccc(CS(=O)(=O)F)cc1,inactive,inactive,inactive,inactive,inactive,inactive,,,
C[N+]1(C)CCc2cc3c(cc2[C@H]1[C@@H]1OC(=O)c2c1ccc1c2OCO1)OCO3,inactive,inactive,inactive,inactive,inactive,inactive,,,
NC(C(=O)O)c1cc(=O)[nH]o1 (stereo not drawn),inactive,inactive,inactive,inactive,inactive,inactive,,,
NC(N)=NOCC[C@H](N)C(=O)O,inactive,inactive,inactive,inactive,,inactive,inactive,,
O=S1(=O)N(CCN2CC=C(c3c[nH]c4cc(F)ccc34)CC2)c2cccc3c2N1CCC3,inactive,inactive,inactive,inactive,,,,,
C[N+](C)(C)CCOC(=O)CBr,inactive,inactive,inactive,inactive,inactive,inactive,,,
Clc1ccc(N2CC3CCC(C2)N3)nn1,inactive,inactive,inactive,inactive,inactive,inactive,,,
O=C(O)c1cc[c]([Hg][Cl])cc1,inactive,,inactive,,,,,inactive,inactive
C[N+]1(C)CCN(c2ccccc2)CC1,inactive,inactive,inactive,inactive,,inactive,,,
C=CCN(C1=NCCN1)c1c(Cl)cccc1Cl,inactive,inactive,inactive,inactive,inactive,inactive,,,
N[C@@]1(C(=O)O)CC[C@@H](C(=O)O)C1,inactive,inactive,inactive,inactive,inactive,inactive,,,
C/C(O)=C(\C#N)C(=O)Nc1cc(Br)ccc1Br,inactive,inactive,inactive,,inactive,inactive,,,
CCC1(C)CC(=O)NC(=O)C1,,,,inactive,,,,,
COc1ccc2c(c1)[C@@]13CCCC[C@H]1[C@@H](C2)NCC3,inactive,inactive,inactive,,inactive,,,,
